PubChem BioAssay (NCATS)
Records with an inconclusive call do not appear. Values without a mark were called inactive. Calls of active or inactive are those of the source. Calls follow the shape of the dose curve; as a rule, active = well fitted cell-killing curve with a large enough effect; inconclusive = small, poorly fitted or top-dose-only effect, or effect the other way; inactive = no such curve, though single readings can be large or run the other way.

Test: Quantitative High-Throughput drug screen in 47 multiple myeloma cell lines against the NCATS MIPE library collection: ARD_JJKsccE7 cell viability assay (AID 1918929)
Details: ARD myeloma cell line viability, CellTiter-Glo, 48 h; series mostly up to 45.8 µM; viability: at the top concentration
Source text: PI: Beverly A. Mock Ph.D.
Laboratory of Cancer Biology and Genetics,
Center for Cancer Research, National Cancer Institute,
National Institute of Health, Bethesda, Maryland
Drug resistance and disease progression are common in multiple myeloma (MM) patients, underscoring the need for new therapeutic combinations. […] We hypothesized that effective combinations would reduce MYC expression and enhance p16 activity. […] These preclinical data identify potentially useful drug combinations for evaluation in drug-resistant MM and reveal potential mechanisms of combined drug sensitivity.
Described herein is the primary MIPE qHTS used to cherrypick compounds. Validated compounds were then further tested for potential synergistic activiy.
[1] Peat TJ, Gaikwad SM, Dubois W, Gyabaah-Kessie N, Zhang S, Gorjifard S, Phyo Z, Andres M, Hughitt VK, Simpson RM, Miller MA, Girvin AT, Taylor A, Williams D, D'Antonio N, Zhang Y, Rajagopalan A, Flietner E, Wilson K, Zhang X, Shinn P, Klumpp-Thomas C, McKnight C, Itkin Z, Chen L, Kazandijian D, Zhang J, Michalowski AM, Simmons JK, Keats J, Thomas CJ, Mock BA. Drug combinations identified by high-throughput screening promote cell cycle transition and upregulate Smad pathways in myeloma. Cancer Lett. 2023 Aug 1;568:216284. doi: 10.1016/j.canlet.2023.216284. Epub 2023 Jun 24. PMID: 37356470; PMCID: PMC10408729.
SEQUENCE No. (e.g., 1, 2, 3, etc.); […] (e.g., Cells, Incubation, Reagent, etc.); VALUE and DESCRIPTION.
1; Cells; 5 uL; white, solid bottom 1536-well Greiner assay plate.
2; Compounds; 23 nL; Kalypsis pin tool (Wako USA) equipped with a 1536-well pin head to transfer to the assay plates.
3; Incubation; 48 hours; 37C incubation.
4; Reagent;5uL; CellTiter Glo (Promega).
5; Detector; 425V; Luminescence; Viewlux PerkinElmer.
NOTES (numbers refer to Sequence numbers above)
1. The cell-based screening methods employed in this study were like those previously published. Briefly, the corresponding myeloma cell lines were screened in 1,536-well plates with 500 cells, 5-uL per well for inhibition of cell viability (assessed by measuring ATP levels with CellTiterGlo).
2. NCATS MIPE 4.0 library of approved and investigational drugs were added using the Kalypsis pin tool. Wells treated with DMSO only for 100% viability and media only wells for 0% viability were used as controls.
3. The assay plates were covered and incubated for 48 hours in a 37C, 5% CO2 incubator with controlled humidity.
4. After 48 hours, CellTilter-GloTM luminescent substrate mix (Promega) reagent was added to the assay plate and plates we incubated for 5 min at room temperature.
5. Signal was measured as median relative luminescence units on a ViewLux (PerkinElmer) multiplate reader.
[1] Heske CM, Davis MI, Baumgart JT, Wilson K, Gormally MV, Chen L, Zhang X, Ceribelli M, Duveau DY, Guha R, Ferrer M, Arnaldez FI, Ji J, Tran HL, Zhang Y, Mendoza A, Helman LJ, Thomas CJ. Matrix Screen Identifies Synergistic Combination of PARP Inhibitors and Nicotinamide Phosphoribosyltransferase (NAMPT) Inhibitors in Ewing Sarcoma. Clin Cancer Res. 2017 Dec 1;23(23):7301-7311. doi: 10.1158/1078-0432.CCR-17-1121. Epub 2017 Sep 12. PMID: 28899971; PMCID: PMC6636827.
Potency is read from the fitted curve at half-maximal effect.

SMILES	viability	Potency
COCCCCC(=NOCCN)c1ccc(C(F)(F)F)cc1	105%	
NC[C@@H]1O[C@@H](O[C@H]2[C@@H](O)[C@H](O[C@@H]3[C@@H](O)[C@@H](N)C[C@H](N)[C@H]3O[C@H]3O[C@H](CN)[C@@H](O)[C@@H](O)[C@H]3N)O[C@H]2CO)[C@H](N)[C@@H](O)[C@@H]1O	147%	
NS(=O)(=O)c1ccc(NC2=CC(=O)c3ccccc3C2=O)cc1		2.64 µM (active)
COc1cc(O)c2c(c1)C(=O)c1cc(C)cc(O)c1C2=O	124% [at 23.2 µM]	
CC(C)(C)c1cc(C(=O)O)c(NC(=O)Nc2ccc3[nH]ncc3c2)s1	91.3%	
Cc1cc(OCCCc2c(C(=O)O)n(Cc3cccnc3)c3c(-c4c(COc5ccc(N6CCN([S+](C)(=O)[O-])CC6)cc5)nn(C)c4C)cccc23)cc(C)c1Cl	127%	
COC(=O)N[C@H](C(=O)N1CCC[C@@H]1c1ncc(-c2ccc(-c3ccc(-c4cnc([C@@H]5CCCN5C(=O)[C@@H](NC(=O)OC)C(C)C)[nH]4)cc3)cc2)[nH]1)C(C)C		23.5 µM (active)
Oc1ccc(C2=Cc3ccc(O)cc3OC2)cc1		1.66 µM (active)
CO[C@@H](C(=O)N1Cc2[nH]nc(NC(=O)c3ccc(N4CCN(C)CC4)cc3)c2C1)c1ccccc1		26.4 µM (active)
O=C(NCc1ccccc1)c1csc(Nc2ccncn2)n1		10.5 µM (active)
C[C@H](NC(=O)c1sccc1OCc1ccc(Cl)cc1)c1ccccc1	102%	
Nc1ncnc2c1ncn2[C@@H]1O[C@@H](CO)[C@H](O)[C@H]1O	114%	
NC(=O)c1cccc(-c2cc(Nc3ccc(OC(F)(F)F)cc3)ncn2)c1		14.8 µM (active)
O=C(O)CCC1CCC(c2cc(F)ccc2F)(S(=O)(=O)c2ccc(Cl)cc2)CC1 (stereo not given)		14.8 µM (active)
CCCCCN(C)CCC(O)(P(=O)(O)O)P(=O)(O)O	101%	
Clc1ccc(COC(Cn2ccnc2)c2ccc(Cl)cc2Cl)cc1 (stereo not given)		26.4 µM (active)
CCOc1ccc(Nc2nc(-c3c(C)nc4ccccn34)cs2)cc1		0.001 µM (active)
CCc1ccc(OCc2ccccc2C(=O)Nc2ccc3nc(C)cc(N)c3c2)cc1		2.64 µM (active)
CN(C)Cc1ccc(-c2nc3cccc4c3n2CCNC4=O)cc1		29.6 µM (active)
NC1=N[C@@]2(c3cc(NC(=O)c4ccc(F)cn4)ccc3F)COC[C@@H]2CS1		1.87 µM (active)

SMILES	viability	Potency
O=C(OCC#CCSc1nnc(-c2cccc3ccccc23)o1)c1cc2ccccc2s1	131%	
COc1cccc(-c2cc(=O)c3ccccc3o2)c1N	85%	
O=C(Nc1ccccc1-c1cn2c(CN3CCNCC3)csc2n1)c1cnc2ccccc2n1	86.2%	
CC(=O)Nc1ccc([C@H](C)C(=O)Nc2ncc(C(C)C)s2)cc1		1.18 µM (active)
CC[C@H]1OC(=O)[C@H](C)C(=O)[C@H](C)[C@@H](O[C@H]2O[C@H](C)C[C@H](N(C)C)[C@@H]2O)[C@](C)(OC)C[C@@H](C)C(=O)[C@H](C)[C@H]2N(CCCCn3cnc(-c4cccnc4)c3)C(=O)O[C@]12C	122%	
Cc1cnc(C(=O)O)c[n+]1[O-]	121%	
O=C(Nc1cc(Cl)cc2c1[nH]c1cnccc12)c1cccnc1	144%	
CC1(C)S[C@H]2[C@H](NC(=O)[C@@H](N)c3ccc(O)cc3)C(=O)N2[C@@H]1C(=O)O		4.69 µM (active)
Nc1ncnc2c1ncn2[C@@H]1O[C@H](CO)C[C@@H]1O	101%	
CCOC1OC(=O)C[C@H]1NC(=O)[C@@H]1CCCN1C(=O)[C@@H](NC(=O)c1ccc(N)c(Cl)c1)C(C)(C)C (stereo not given in full)		20.9 µM (active)
CC(C)OC(=O)CCCC=CC[C@@H]1[C@H](C=C[C@@H](O)COc2cccc(C(F)(F)F)c2)[C@H](O)C[C@@H]1O	138%	
N#Cc1ccc(NC(=O)Nc2ccccc2Br)c2n[nH]nc12		10.5 µM (active)
c1ccc2c(Cc3c[nH]c4ccccc34)c[nH]c2c1	88.3%	
Nc1ncnc2ccccc12	154%	
CC(C(=O)O)c1ccc(-c2ccccc2)c(F)c1 (stereo not given)	123%	
O=c1cc(-c2ccccc2)oc2cc(O)cc(O)c12		26.4 µM (active)
C[C@]12CC[C@@H]3c4ccc(O)cc4CC[C@H]3[C@H]1C[C@@H](O)[C@H]2O	113%	
O=c1cc(-c2ccccc2)oc2cc(O)c(O)c(O)c12	146%	
CC[C@@]1(O)C[C@H](O[C@H]2C[C@H](N(C)C)[C@H](O[C@H]3C[C@H](O)[C@H](O[C@H]4CCC(=O)[C@H](C)O4)[C@H](C)O3)[C@H](C)O2)c2c(cc3c(c2O)C(=O)c2c(O)cccc2C3=O)[C@@H]1C(=O)OC		5.26 µM (active)
CC(C)n1cnc2c(NCCCCCCNC(=O)OC(C)(C)C)nc(NCCO)nc21		5.9 µM (active)
